Data on 90 compounds can be found in PubChem BioAssay AID612 (The Scripps Research Institute Molecular Screening Center, 2007).

Molecules are shown by their SMILES. The whole screen tested about 62,000 compounds, of which about 420 (0.68%) were called active. The sample holds actives, similar compounds and a random draw of the others, so the mix is not that of the screen.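 How the source made its calls: active means inhibition above the mean of all tested compounds plus 3 SD (cut at about 43% in these data); inactive means the rest.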

The target of this test is 5-hydroxytryptamine receptor 1A (Homo sapiens) (UniProt P08908). Put plainly: blockade of serotonin HTR1A receptor – cell-based, CHO, Ga15 NFAT-bla reporter, primary screen (AID 612).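 Further: receptor stimulated by 5-CT agonist at 100 nM near EC80; beta-lactamase reporter measured by ratiometric fluorescence of a cleavable substrate.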 As to conditions: CHO 5-HT1a Ga15 NFAT-bla reporter, antagonist mode; at 10 µM; hits give high values.
Chain of 5-hydroxytryptamine receptor 1A (Homo sapiens) (P08908 whole entry, looked up): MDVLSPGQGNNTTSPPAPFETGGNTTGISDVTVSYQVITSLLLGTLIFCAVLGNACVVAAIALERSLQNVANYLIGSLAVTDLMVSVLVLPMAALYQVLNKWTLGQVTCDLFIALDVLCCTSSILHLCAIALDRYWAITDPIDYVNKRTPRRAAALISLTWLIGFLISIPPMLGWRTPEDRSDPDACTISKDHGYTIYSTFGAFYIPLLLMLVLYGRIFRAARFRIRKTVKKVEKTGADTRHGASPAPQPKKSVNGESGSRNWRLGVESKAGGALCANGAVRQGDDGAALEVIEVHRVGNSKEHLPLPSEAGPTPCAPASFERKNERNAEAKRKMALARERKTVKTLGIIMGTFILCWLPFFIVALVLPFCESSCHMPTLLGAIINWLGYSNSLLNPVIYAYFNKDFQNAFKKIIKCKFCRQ
Turning to `CCn1c(CSc2nncn2-c2ccc(OC)cc2)nc2cc(S(=O)(=O)N(C)C)ccc21`, the inhibition is 0.4% (inactive).

With `O=C(CCc1ccccc1)Nc1cccc(-c2nnc(-c3ccco3)o2)c1`, the inhibition is 10% (inactive).

Turning to `O=C(CSc1nnc(-c2cnccn2)n1Cc1ccco1)c1ccc(Cl)c(Cl)c1`, the inhibition is 9.1% (inactive).

Regarding `CC12CN(Cc3ccccc3)CC(C)(CN(Cc3ccccc3)C1)C2=NO`, the inhibition was 50.1% (active).

As for `COc1ccccc1N1CCN(Cc2nnnn2CCc2ccccc2)CC1`, the inhibition was 5.1% (inactive).

Consider `CCN(Cc1ccccc1)C(=O)CSc1nc(C)cc2c1C(=O)OC2`, for which the inhibition was -9% (inactive).

As to `CCCc1nc(SCC(=O)Nc2ccccc2OC)c2c(=O)n(C)c(=O)n(C)c2n1`, the inhibition is 10.8% (inactive).

As to `Cc1cc(C(=O)Nc2c(C)n(C)n(-c3ccccc3)c2=O)cs1`, the inhibition was 5.4% (inactive).

In the case of `CCOc1cc(/C=N/n2cnnc2)c(Br)cc1O`, the inhibition was -8.1% (inactive).

On to `CC(=O)c1c(N)n(C)c(=O)n(C)c1=O`, for which the inhibition is 1.2% (inactive).

On to `CN(CCC#N)c1ncnc2scc(-c3ccccc3)c12`, for which the inhibition was 11.5% (inactive).

`COc1ccc(N2C(=O)C3CCCN3C2c2cccs2)cc1` (stereo not given): the inhibition was 19.9% (inactive).

With `O=C(Nc1ccc(-c2nnc(-c3ccccc3)o2)cc1)C1CCCO1` (stereo not given), the inhibition was 9.7% (inactive).

In the case of `CC(=NC1CCN(Cc2ccccc2)CC1)c1c(O)[nH]c(=O)[nH]c1=O`, the inhibition was -6.7% (inactive).

For `Fc1ccc2nc(Nc3nc4c(s3)CCCC4)sc2c1`, the inhibition was 16.8% (inactive).

Take `CCN(CC)S(=O)(=O)c1cccc(C(=O)Nc2ccccc2)c1`: the inhibition is 16.2% (inactive).

Take `O=S(=O)(Nc1ccccc1N1CCOCC1)c1ccc(Cl)s1`: the inhibition is 4.3% (inactive).

For the compound `COc1ccc(C)c(Cn2c(-c3nonc3N)nc3ccccc32)c1`, the inhibition is 38.7% (inactive).

In the case of `CSCC[C@H](NC(=O)NCc1cccs1)C(=O)O`, the inhibition was 4.7% (inactive).

In the case of `CN=C1SC(C(=O)O)CC(=O)N1C` (stereo not given), the inhibition was 3.6% (inactive).

As to `CC(=O)c1sc2nc(SCC(=O)N3CCCCC3)[nH]c(=O)c2c1C`, the inhibition was -6.6% (inactive).

On to `S=C1SCN(CCN2CCOCC2)CN1Cc1ccccc1`, for which the inhibition was -2.1% (inactive).

On to `CCN1CCN(Cc2c(O)ccc3c(=O)c(-c4ccc(OC)c(OC)c4)c(C(F)(F)F)oc23)CC1`, for which the inhibition was 4.3% (inactive).

With `COc1cccc(NC(=O)Nc2nnc(N3CCCCC3C)s2)c1` (stereo not given), the inhibition was 35.8% (inactive).

With `COc1ccc(C(=O)N2CCC(C(=O)Nc3cccc(C)c3)CC2)cc1OC`, the inhibition is -2.1% (inactive).

For `CCN1CCN(Cc2nc3c(c(=O)n(C)c(=O)n3C)n2CC(=O)c2ccccc2)CC1`, the inhibition is 4.5% (inactive).

Regarding `O=C(c1cc(-c2cccc(O)c2)on1)N1CCc2ccccc2C1`, the inhibition was -4.3% (inactive).

For `COC(=O)c1ccc(/C=N\n2c(C)nnc2C)cc1`, the inhibition is 0.3% (inactive).

As to `O=C(CN1CCOCC1)Nc1c2c(nc3c1CCC3)CCC2`, the inhibition was 2.1% (inactive).

For `CSc1cccc(NC(=O)CSc2ccccc2)c1`, the inhibition is -10.6% (inactive).

For `COCCOC(=O)C1=C(C)N=c2s/c(=C\c3cccs3)c(=O)n2C1c1cccs1` (stereo not given), the inhibition was 6.2% (inactive).

`c1csc(-c2cn3c(n2)SCC3)c1`: the inhibition is 5.5% (inactive).

`O=C(CCn1c(=O)[nH]c2ccccc2c1=O)NCCCN1CCN(c2cccc(Cl)c2)CC1`: the inhibition was 37.1% (inactive).

As for `Cc1ccc(-c2noc(CCC(=O)Nc3ccccc3N3CCN(C)CC3)n2)cc1`, the inhibition was 5.2% (inactive).

With `Cc1ccc(N2C(=O)CC(NCc3ccc4c(c3)OCO4)C2=O)cc1Cl` (stereo not given), the inhibition is -4.3% (inactive).

For the compound `CCOC(=O)Cn1c2c(c(-c3ccccc3OC)cc1=O)CCCC2`, the inhibition was 17.8% (inactive).

For `CC(=O)C1C(c2cccc(Oc3ccccc3)c2)NC(=O)NC1(O)C(F)(F)F` (stereo not given), the inhibition was -16.2% (inactive).

As to `Cc1cccc(NC(=O)c2ccccc2NC(=O)C(C)(C)C)n1`, the inhibition is 1.6% (inactive).

With `CCOc1cc(CN2CCN(C(=O)CC(C)C)CC2)ccc1OC`, the inhibition is -2.9% (inactive).

In the case of `O=S(=O)(c1ccc(Sc2nnc3ccccn23)nc1)N1CCOCC1`, the inhibition is -7.8% (inactive).

With `Cc1ccccc1Nc1nc(N)nc(CN2CCN(c3ccccn3)CC2)n1`, the inhibition is 2% (inactive).

Consider `COc1ncnc2sc3c(c12)CCCC3`, for which the inhibition is 10.5% (inactive).

On to `CCSC1(SCC)N=C(N)C2(C#N)C(c3ccccc3)NC(C)=CC12C#N` (stereo not given), for which the inhibition was 1.4% (inactive).

Consider `c1csc(-c2nc(-c3ccncc3)no2)c1`, for which the inhibition was -12.8% (inactive).

`CCOC(=O)CSc1nc2c(sc(=S)n2CCc2ccccc2)c(=O)n1Cc1ccco1`: the inhibition is 58.2% (active).

As to `C/C(=N\O)C1(C)N(O)C(C)(C)C(c2ccc(Br)cc2)=[N+]1[O-]` (stereo not given), the inhibition is -14.2% (inactive).

`c1ccc(-c2cn3cccnc3n2)cc1`: the inhibition is -0.3% (inactive).

On to `COc1ccc(CCN2C(=O)c3[nH]nc(-c4ccccc4O)c3C2c2ccc(C)cc2)cc1OC` (stereo not given), for which the inhibition was 54.6% (active).

Turning to `CC1CCCC(C)N1CCCNC(=O)c1cc2c(=O)n(C)c3ccccc3c2n1C` (stereo not given), the inhibition is 1.7% (inactive).

In the case of `CCOC(=O)C1CCN(Cc2coc3ccc(Cl)cc3c2=O)CC1`, the inhibition was 5% (inactive).

With `O=C(CN1CCOCC1)Nc1c(-c2ccccc2)c2cc(Br)ccc2[nH]c1=O`, the inhibition was -10.8% (inactive).

`CCOC(=O)C1CCCN(C(=O)CN(c2ccc(OC)cc2)S(=O)(=O)c2c(C)noc2C)C1` (stereo not given): the inhibition was -9.3% (inactive).

As to `COCCOC(=O)C1=C(C)NC(=O)CC1c1cc2c(cc1Br)OCO2` (stereo not given), the inhibition was 3.2% (inactive).

With `Cc1ccc(C2(c3ccc(C)cc3)NC(=O)N(Cc3c(C)noc3C)C2=O)cc1`, the inhibition was 1.9% (inactive).

Turning to `COc1ccccc1-c1nc(C(F)(F)F)c(OC)o1`, the inhibition was 3.7% (inactive).

Consider `COCCNC(=O)Cn1cc2c(n1)CCCCC2`, for which the inhibition is -1.6% (inactive).

For `Cn1c(C(=O)NCCc2ccsc2)cc2c(=O)n(C)c3ccccc3c21`, the inhibition is -3.6% (inactive).

Regarding `CN1C(=O)CC(N2CCN(c3ccccn3)CC2)C1=O` (stereo not given), the inhibition was -2.2% (inactive).

Consider `CC1(C)C(=O)C2(CCCCC2)C(=O)OC1c1cccs1` (stereo not given), for which the inhibition was -2.8% (inactive).

In the case of `O=C(C1CC1)N1CCN=C1SCc1ccc(Cl)cc1`, the inhibition is 13% (inactive).

As to `O=S(=O)(NCc1ccccc1Cl)c1cnc[nH]1`, the inhibition was -4.7% (inactive).

With `COc1ccc(OC)c(C(c2nnnn2C(C)(C)C)N2CCc3ccccc3C2)c1` (stereo not given), the inhibition is 48.2% (active).

Consider `CCOc1cc(-c2noc(CCC(=O)N3CCOCC3)n2)ccc1OC`, for which the inhibition is -10.7% (inactive).

On to `COc1ccc(-c2cc(C(F)(F)F)nc(S(C)(=O)=O)n2)cc1OC`, for which the inhibition was 78.1% (active).

For `CCCOc1ccccc1C1CC(=O)Nc2cc3c(cc21)OCO3` (stereo not given), the inhibition was 54.2% (active).

On to `CCOc1cc(C(=O)N2CCc3cc(OC)c(OC)cc3C2)ccc1OC(F)F`, for which the inhibition was 60.5% (active).

As to `O=C(/C(=N\O)n1cncn1)c1ccc(Br)cc1Br`, the inhibition is -1.8% (inactive).

Turning to `COc1cc(C2C(C(=O)c3ccc(C)o3)=C(O)C(=O)N2CCc2ccccc2)ccc1O` (stereo not given), the inhibition was -1.1% (inactive).

On to `COC(=O)N1CN(C(=O)OC)CN(C(=O)OC)C1`, for which the inhibition is -7% (inactive).

With `Cc1oc2nc(SCC(=O)NCc3cccnc3)nc(N)c2c1C`, the inhibition is 5.1% (inactive).

As for `COc1ccccc1NC(=O)CSc1nc2sc(C)c(C)c2c(=O)n1Cc1ccco1`, the inhibition is 19.2% (inactive).

For the compound `COc1ccc(CNC(=O)C2CCN(S(=O)(=O)N3CCOCC3)CC2)cc1`, the inhibition is 5.7% (inactive).

For `O=C(CN1CCOc2ccccc21)N1CCC(Cc2ccccc2)CC1`, the inhibition is 4.5% (inactive).

Turning to `COc1ccc(C(CNC(=O)c2cccnc2SC)N2CCOCC2)cc1` (stereo not given), the inhibition is 5.3% (inactive).

Take `Cc1cnc(NC(=O)CSc2nnc(-c3ccc(Cl)cc3Cl)n2N)s1`: the inhibition was -1.4% (inactive).

As to `O=C(Nc1nnc(-c2ccc(Cl)cc2)o1)c1ccccc1Br`, the inhibition was 8.9% (inactive).

In the case of `CCOC(=O)C1(Cc2ccc(O)cc2)NC(c2ccccc2F)C2C(=O)N(C)C(=O)C21` (stereo not given), the inhibition is 6.2% (inactive).

With `CC(=O)c1ccc(Oc2cc(C)nc(-n3nc(C)cc3C)n2)cc1`, the inhibition was 45.2% (active).

On to `O=C(CSc1nnc(Cn2cnc3ccccc32)o1)c1ccccc1`, for which the inhibition is -8.1% (inactive).

Regarding `CC1Cc2ccccc2N1C(=O)CSc1nnc(-c2ccc(S(=O)(=O)N3CCCCC3)cc2)o1` (stereo not given), the inhibition was 1.4% (inactive).

For `COCCn1nnnc1C(c1cc2ccc(OC)cc2[nH]c1=O)N1CCc2ccccc2C1` (stereo not given), the inhibition is 1.8% (inactive).

With `CC(C)Cc1cc(C(=O)Nc2cc(Br)ccc2O)no1`, the inhibition was 17.4% (inactive).

With `Cc1ccc(-n2c(Cc3cccs3)nnc2SCC(=O)OC(C)C)cc1`, the inhibition was 8.6% (inactive).

For the compound `Cc1noc(C)c1S(=O)(=O)NCCc1ccc(S(N)(=O)=O)cc1`, the inhibition was -7.6% (inactive).

With `COc1cc(Cl)c(S(=O)(=O)n2cnc(C)c2)cc1Cl`, the inhibition is -7.5% (inactive).

Take `COc1ccc2[nH]c3c(=O)n(Cc4ccco4)cnc3c2c1`: the inhibition is 6% (inactive).

As for `COc1ccc(NC(C)=O)cc1NC(=O)CN1CCN(c2ccccn2)CC1`, the inhibition is -0.2% (inactive).

Consider `N#Cc1ccc(COC(=O)Cn2nnc(-c3ccccc3)n2)cc1`, for which the inhibition is 7.6% (inactive).

In the case of `O=C(NCc1ccc2c(c1)OCO2)C1CCCN(S(=O)(=O)c2cccs2)C1` (stereo not given), the inhibition was -2.9% (inactive).

In the case of `CC(C)NS(=O)(=O)c1ccc(CCC(=O)N2CCOCC2)cc1`, the inhibition was -10.5% (inactive).
